Laboratory results reported in PubChem BioAssay (NCATS).
Records with an inconclusive call do not appear. Activity calls are given as the source filed them. The call rests on the fitted dose curve; in most records, active means well fitted curve in the direction sought with a large enough effect; inconclusive means small, poorly fitted or top-dose-only effect, or another doubt; inactive means no such curve, though single readings can be large; an effect the other way counts as inactive or inconclusive. Numbered stars: 1 amine (or outer) side, 2 acyl side, 3 side chain; on linkers, the order of the positions; unused ones are H or OH. Bridge positions count the residues as written; N and C are the ends. Square brackets hold non-standard residues; d marks the D form. Peptide text beside a SMILES is read from it. I, II: the chains in the order shown. Actinocin(9to1) = Cc1c2oc3c(C)ccc(C(=O)[*:1])c3nc-2c(C(=O)[*:2])c(N)c1=O; NMeV = CN[C@H](C(=O)O)C(C)C; Sar = CNCC(=O)O

The compounds below were run against Cytochrome P450 3A4 (Homo sapiens) (UniProt P08684) (assay: qHTS Assay for Activators of Cytochrome P450 3A4 (AID 885; further: nearly all actives have a fitted effect of over 65% in size)). Conditions: recombinant CYP3A4, Luciferin-PPXE luminescence, 60 min; series mostly up to 57.1 µM; activity change, positive = activation: at the top concentration.
Sequence of Cytochrome P450 3A4 (Homo sapiens) (P08684 whole entry, looked up): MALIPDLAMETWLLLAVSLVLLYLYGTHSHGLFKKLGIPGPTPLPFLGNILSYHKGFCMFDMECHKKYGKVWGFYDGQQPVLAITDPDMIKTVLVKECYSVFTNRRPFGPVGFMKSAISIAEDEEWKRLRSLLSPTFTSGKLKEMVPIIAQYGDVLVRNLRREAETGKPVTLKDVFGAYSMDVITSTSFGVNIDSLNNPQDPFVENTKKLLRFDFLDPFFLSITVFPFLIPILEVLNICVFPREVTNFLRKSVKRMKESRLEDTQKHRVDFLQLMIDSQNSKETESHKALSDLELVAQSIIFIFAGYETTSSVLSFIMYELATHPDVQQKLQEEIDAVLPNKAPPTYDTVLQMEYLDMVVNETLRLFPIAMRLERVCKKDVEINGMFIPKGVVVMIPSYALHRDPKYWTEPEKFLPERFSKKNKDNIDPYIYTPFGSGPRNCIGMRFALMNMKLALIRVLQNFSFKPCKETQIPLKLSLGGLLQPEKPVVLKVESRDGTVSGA
Method in brief: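 Steps: enzyme/substrate mix dispensed; compound added, 10 min RT; NADPH regeneration solution added, 60 min RT; luciferin detection buffer stops reaction; 20 min later luminescence measured.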

Row | Compound | activity change, positive = activation | Potency
1 | NC(=NCCCCCCN=C(N)/N=C(\N)Nc1ccc(Cl)cc1)/N=C(\N)Nc1ccc(Cl)cc1 | -61.3% (inactive) | –
2 | CC(=O)O[C@]1(C(C)=O)CC[C@H]2[C@@H]3C[C@H](C)C4=CC(=O)CC[C@]4(C)[C@H]3CC[C@@]21C | -62.9% (inactive) | –
3 | COc1cccc2c1C(=O)c1c(O)c3c(c(O)c1C2=O)C[C@@](O)(C(=O)CO)C[C@@H]3O[C@H]1C[C@H](N)[C@H](O)[C@H](C)O1 | -65.3% (inactive) | –
4 | Oc1ccc(O)cc1 | -22.6% (inactive) | –
5 | COc1cccc2c1C(=O)c1c(O)c3c(c(O)c1C2=O)C[C@@](O)(C(C)=O)C[C@@H]3O[C@H]1C[C@H](N)[C@H](O)[C@H](C)O1 | -45.9% (inactive) | –
6 | O=C1OC(c2ccc(O)cc2)(c2ccc(O)cc2)c2ccccc21 | -87.5% (inactive) | –
7 | Oc1c(Cl)cc(Cl)cc1Sc1cc(Cl)cc(Cl)c1O | -66% (inactive) | –
8 | Cc1c2oc3c(C)ccc(C(=O)N[C@@H]4C(=O)N[C@H](C(C)C)C(=O)N5CCC[C@H]5C(=O)N(C)CC(=O)N(C)[C@@H](C(C)C)C(=O)O[C@@H]4C)c3nc-2c(C(=O)N[C@@H]2C(=O)N[C@H](C(C)C)C(=O)N3CCC[C@H]3C(=O)N(C)CC(=O)N(C)[C@@H](C(C)C)C(=O)O[C@@H]2C)c(N)c1=O (I: T[dV]P[Sar][NMeV] / II: T[dV]P[Sar][NMeV]; ester I:1-I:C, II:1-II:C; linker I:N-II:N via Actinocin(9to1)) | -32.4% (inactive) | –
9 | CC(=O)Oc1ccc(C(c2ccc(OC(C)=O)cc2)c2ccccn2)cc1 | – | inactive

What follows are compounds tested against Cytochrome P450 2D6 (Homo sapiens) (UniProt P10635) (assay: qHTS Assay for Inhibitors and Substrates of Cytochrome P450 2D6 (AID 891; further: nearly all actives have a fitted effect of over 60% in size; further: potency means the concentration at half of the fitted maximal effect;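 on activity change, negative = inhibition: luciferin methyl ether substrate demethylated by CYP2D6 with NADPH regeneration; on the % scale 0 is the no-effect control and ±100 the full control effect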)). Conditions: recombinant CYP2D6, luciferin-ME EGE luminescence; series mostly up to 57.1 µM; activity change, negative = inhibition: at the top concentration.
Sequence of Cytochrome P450 2D6 (Homo sapiens) (P10635 whole entry, looked up): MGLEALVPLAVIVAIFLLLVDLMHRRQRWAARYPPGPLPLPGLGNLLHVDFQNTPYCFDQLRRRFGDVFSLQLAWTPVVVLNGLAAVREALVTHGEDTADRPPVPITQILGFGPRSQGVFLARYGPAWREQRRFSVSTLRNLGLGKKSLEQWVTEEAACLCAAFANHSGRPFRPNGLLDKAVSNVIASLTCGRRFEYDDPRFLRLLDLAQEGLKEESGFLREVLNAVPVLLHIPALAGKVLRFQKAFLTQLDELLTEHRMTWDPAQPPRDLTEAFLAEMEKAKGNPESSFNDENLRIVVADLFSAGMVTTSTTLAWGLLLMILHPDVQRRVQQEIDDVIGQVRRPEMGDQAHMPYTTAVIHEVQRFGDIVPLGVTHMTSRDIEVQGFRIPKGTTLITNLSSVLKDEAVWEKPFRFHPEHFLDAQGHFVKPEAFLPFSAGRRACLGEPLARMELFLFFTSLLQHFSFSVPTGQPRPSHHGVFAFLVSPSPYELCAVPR
Method in brief: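 Human CYP2D6 (5 nM) with 30 uM Luciferin-ME EGE (at Km) in 100 mM KPO4, compound preincubated 10 min, then NADPH regeneration system for 60 min at room temperature. Luciferin read by luminescence; normalized to 1.43 uM quinidine.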

Row | Compound | Potency | activity change, negative = inhibition
10 | NC(=NCCCCCCN=C(N)/N=C(\N)Nc1ccc(Cl)cc1)/N=C(\N)Nc1ccc(Cl)cc1 | 7.94 µM (active) | –
11 | Oc1ccc(O)cc1 | – | 6.87% (inactive)
12 | COc1cccc2c1C(=O)c1c(O)c3c(c(O)c1C2=O)C[C@@](O)(C(C)=O)C[C@@H]3O[C@H]1C[C@H](N)[C@H](O)[C@H](C)O1 | – | 0.79% (inactive)
